Epigenetic mod: derepresses silenced GFP locus in mouse C127i cells. Potency, µM (titrated, usually from 46.1 µM), inactives show top-dose GFP derepression (activation). actives 0.09% (n = 68,000). mouse C127i GFP locus derepression, cytometry, 30 h; further: % of control where 0% means no effect
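Murine C127i mammary cells carrying a silenced, stably integrated CMV-driven GFP reporter were treated with compound for 30 hours at 37 C. After PBS washes, GFP-positive cells were counted by laser-scanning microplate cytometry.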
Peg3 imprint: inducers of genomic imprint erasure in mouse ES cells | mouse ES Peg3-LacZ reporter, beta-gal luminescence, 40 h | Potency, µM (highest dose often 60.7 µM), inactives show at the highest dose activity change, positive = activation, hits mostly activators | actives 0.02% (n = 110,000) | AID 1948; further: potency means the concentration at half of the fitted maximal effect
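Imprint erasure is scored as LacZ activity from the silenced maternal Peg3 allele in feeder-free female ES cells cultured 40 h with LIF. Luminescence is normalized to in-plate negative controls and fitted to the Hill equation.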
p53ts 39C tox: kills p53ts cells at the nonpermissive temperature; actives 1.5% (n = 130,000); Potency, µM (doses to about 46.1 µM), for the others: top-dose activity change, negative = cell killing, usual class: cytotoxic; H1299-p53A138V viability at 39C, ATP luminescence, 24 h; further: potency means the concentration at half of the fitted maximal effect; on the % scale 0 is the no-effect control and ±100 the full control effect; nearly all actives have a fitted effect of over 55% in size
HBB splice mod: alters splicing of the hemoglobin beta chain | HBB splicing reporter cell assay, activation; EGFP reporter with mutant IVS2-654 intron; response scale: normalised to 500 nM splice-correcting PNA | Potency, µM (titrated, usually from 46.1 µM), for inactives: at the highest dose activation, usual class: activators | actives 0.06% (n = 65,000) | AID 925; further: potency means the concentration at half of the fitted maximal effect; 0% is about no effect
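Compounds were applied for 2 days to HeLa EGFP-654 cells, 500/well in Optimem with 2% FCS. The reporter's EGFP is disrupted by mis-splicing of beta-globin intron IVS2-654. Readout: summed well GFP fluorescence from 488 nm laser scanning; reference was 500 nM antisense […] 654 PNA.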
p53ts 32C tox: cytotoxicity in p53ts cells at permissive temperature; AID 924; actives 0.93% (n = 130,000); H1299-p53A138V at 32C, ATP luminescence viability, 24 h; Potency, µM (doses to about 46.1 µM), for the others: at the top dose activity change, negative = cytotoxicity, actives largely listed as cytotoxic;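 further: potency means the concentration at half of the fitted maximal effect; 0% = DMSO and -100% = full killing by reference compound; nearly all actives have a fitted effect of over 55% in size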
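H1299-p53 A138V cells (temperature-sensitive p53) exposed 24 h to up to 46 uM compound at 32C, where p53 is wild-type in conformation. Viability read as ATP luminescence and normalised to DMSO and 100 uM tamoxifen. AC50 fitted with the Hill equation.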
UbGFP stabilizer: inhibits proteasome, raising ubiquitin-GFP reporter fluorescence | Ubiquitin-GFP reporter cells, proteasome inhibition, GFP fluorescence; response scale: untreated = 0%, 10 µM MG-132 = 100% | Potency, µM (highest dose often 45.9 µM), for inactives: at the top dose activation (GFP accumulation), hits mostly activators | 67,000 tested, under 10 active | AID 526; active means well fitted activation curve with a large enough effect, not every such curve was filed as active; inconclusive means small, poorly fitted or top-dose-only effect, or another doubt; inactive means no such curve, though single readings can be large or run the other way; further: potency means the concentration at half of the fitted maximal effect
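Proteasome block read as GFP accumulation: ubiquitin(G76V)-GFP U2OS cells exposed to compound (2.9 nM–46 uM) for 4 hr at 37 C. Normalization used untreated cells as 0% and 10 uM MG-132 as 100%; concentration-response curves fitted.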
The depositor's hits bear a star; ? = inconclusive; . = no result given; [ ] = another dose, or the depositor's remark. Hits are enriched below; roughly 1.6% of the tested compounds scored in any of these assays. Unless noted, the call rests on the fitted dose curve; in most records, active means well fitted curve in the direction sought with a large enough effect; inconclusive means small, poorly fitted or top-dose-only effect, or another doubt; inactive means no such curve, though single readings can be large; an effect the other way counts as inactive or inconclusive.

SMILES | Epigenetic mod | Peg3 imprint | p53ts 39C tox | HBB splice mod | p53ts 32C tox | UbGFP stabilizer
CC(C)c1nnc(NC(=O)c2nc(S(=O)(=O)Cc3ccccc3)ncc2Cl)s1 | . | -31%[10.9 µM] | 6.3µM* | . | 20µM* | .
CCCCN(C)CCNC(=O)c1cc(-c2ccc(Cl)s2)nc2ccccc12 | . | -9%[10.9 µM] | 13µM* | . | 7% | .
CCc1ccc(CNC(=O)CN(c2ccc(C)cc2)S(=O)(=O)N(C)C)cc1 | . | -13%[10.9 µM] | 6% | . | -2% | .
Cc1ccc(-n2ncc3c(NC4CCCCC4)ncnc32)cc1C | . | -23%[10.9 µM] | 13µM* | . | -16% | .
C/C(N)=C(/C#N)C(=O)CSc1nc2cc(Cl)ccc2c(=O)n1-c1ccc(C)cc1 | . | . | -7% | . | -8% | .
Cc1cc(NC(c2cccnc2)c2c(C)[nH]c3ccccc23)no1 (stereo not given) | -1% | -9% | 17% | 0%[57.5 µM] | 7% | -2%
COC(=O)c1c(SCC(=O)Nc2cc(OC)cc(OC)c2)[nH]c2ccc(C)cc2c1=O | . | -5%[10.9 µM] | 5µM* | . | -6% | .
N#CC1(Nc2ccc(-c3ccc(NC4(C#N)CCCC4)cc3)cc2)CCCC1 | -3%[9.22 µM] | 6%[10.9 µM] | 16%[9.22 µM] | 5%[9.22 µM] | -1%[9.22 µM] | -2%[9.17 µM]
O=C(Nc1ccc2c(c1)OCO2)c1cc(C2CC2)on1 | -3% | -43% | ? | 0% | ? | 6%
CN(C)S(=O)(=O)c1ccc2c(c1)/C(=C/c1cc3c([nH]1)CCCC3)C(=O)N2 | 16µM* | -16% | -8% | 4µM* | -9% | 1%
N#C/C(=C\c1ccc(O)cc1)C(=O)NCC1CCCO1 (stereo not given) | . | -14%[10.9 µM] | -10% | . | 11% | .
COc1ccc(NC(=O)CCS(=O)(=O)c2nc(-c3ccc4c(c3)OCO4)cc(C(F)(F)F)n2)c(OC)c1 | . | -4%[10.9 µM] | ? | . | ? | .
Cc1ccc2nc(-c3ccc4c(c3)OCCO4)cc(C(=O)O)c2c1 | 1% | -28% | 10µM* | 0% | 16µM* | -3%
CCCCCn1c(NCc2ccc(OC)cc2)nc2ccccc21 | . | -20%[10.9 µM] | 16µM* | . | ? | .
N#Cc1c(N2CCCC2)nc(N)c2c(N)nc(N3CCCC3)cc12 | 0% | -14% | 15% | -4% | 13µM* | 1%
O=C(Nc1ccc2c(c1)OCO2)c1ccc(Br)s1 | 0% | -46% | ? | 0% | 13µM* | 0%
Clc1ccc(C(c2nnnn2C2CCCC2)N2CCN(Cc3ccncc3)CC2)cc1 (stereo not given) | 8% | -11% | 1% | 0%[57.5 µM] | 2% | 4%
CCCN1CCN(CCCNC(=O)c2cc3c(s2)-c2ccccc2OC3)CC1 | . | -12%[10.9 µM] | ? | . | -17% | .
Cc1oc(C(=O)O)cc1COc1ccccc1Cl | -3% | -19% | 12% | -1% | 2% | 3%
c1ccc2sc(-c3ccc4c(c3)OCO4)nc2c1 | 0% | -94% | 7.9µM* | -2% | 16µM* | 26%
O=C(Cc1ccccc1)Nc1nnc(-c2cccc([N+](=O)[O-])c2)s1 | . | . | 15% | . | . | .
COc1cccc(NC(=O)Nc2cc(-c3cn4cccnc4n3)ccc2OC)c1 | . | -12%[10.9 µM] | 10µM* | . | 10µM* | .
CCCC[C@@H]1C[C@H]1C(NC(=O)c1ccccc1)c1ccc(Cl)cc1 (stereo not given in full) | . | -16% | -8% | 1% | -3% | .
CN(C)c1ccc(C(=O)Nc2nc3c(s2)CCCC3)cc1 | . | -90% | ? | -1% | ? | -4%
O=C(Nc1ccc(CN2CCOCC2)cc1)c1ccccc1F | . | . | -19% | . | ? | .
CC1CCN(c2ccc(-c3cccc(NS(=O)(=O)c4cccs4)c3)nn2)CC1 | . | -14%[10.9 µM] | 3.2µM* | . | 10µM* | .
CCc1ccccc1NC(=O)Cn1c(=O)n(CC(=O)NCCc2ccccc2)c(=O)c2ccccc21 | . | -5%[10.9 µM] | 3% | . | 6% | .
CCOc1ccc(NC(=O)c2nccnc2CO)cc1 | 5% | -88% | 10µM* | 3% | 13µM* | -7%

Screening data as filed in PubChem.
